In PubChem BioAssay (Tox21) one finds Potency and outcome data, which are given here for eight molecules.

Inconclusive results are not listed. The source holds several records for some structures; these can differ, active in one and inactive in another. The source made the active and inactive calls. Unless noted, calls come from the whole dose curve; as a rule, active = well fitted curve in the direction sought with a large enough effect in the repeat runs; inconclusive = weak or mixed curves; inactive = no such curve, though single readings can be large; an effect the other way counts as inactive or inconclusive.

A short description of test [1]: A CellTox Green Cytotoxicity Assay to monitor cytotoxicity in HEK293 cells - 32 hour (AID 1224881). Note: nearly all actives have a fitted effect of over 40% in size. Note: potency is the fitted concentration of half-maximal effect. In short, it runs like this:
(§1)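 Fluorescence from a DNA-binding dye excluded by viable cells was measured repeatedly in the same HEK293 wells (600 cells/well) during continuous compound exposure at 37 C. Each assay gives one read point: 0, 8, 16, 24, 32 or 40 h.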

A short description of test [2]: A CellTox Green Cytotoxicity Assay to monitor cytotoxicity in HepG2 cells - 0 hour (AID 1224882). Note: nearly all actives have a fitted effect of over 35% in size. In short, it runs like this: (§2)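 Real-time cytotoxicity: fluorescence of a cell-impermeant cyanine dye binding DNA of dead HepG2 cells, measured repeatedly (0–40 h) during compound exposure at 37 C. Cells seeded 600/well with reagent, dosed after 5 h.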
Test [3] in a line: A CellTox Green Cytotoxicity Assay to monitor cytotoxicity in HepG2 cells - 32 hour (AID 1224883). Note: nearly all actives have a fitted effect of over 50% in size. Put shortly: as §2
A short description of test [4]: qHTS RealTime-Glo MT Cell Viability Assay in HepG2 cells - 16 hour (AID 1224885). Note: nearly all actives have a fitted effect of over 50% in size. In short, it runs like this:
(§3)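 Luminescence read-out: viable HepG2 cells reduce a prosubstrate to a NanoLuc substrate, giving a signal proportional to live cell number. Reads taken at 0, 8, 16, 24, 32 and 40 h of compound exposure at 37 C.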

Test [5] is described as follows: qHTS RealTime-Glo MT Cell Viability Assay in HEK293 cells - 8 hour (AID 1224887). Note: top concentration of the series differs between compounds; nearly all actives have a fitted effect of over 50% in size. Put shortly: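 Luminescence, which tracks viable cell number through reduction of the prosubstrate to a NanoLuc substrate, was read over continuous 37 C culture. Cells (600/well) were premixed with reagent and rested 5 h before 23 nL of compound in DMSO was pinned.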
Test [6] in a line: A CellTox Green Cytotoxicity Assay to monitor cytotoxicity in HEK293 cells - 16 hour (AID 1224888). Note: nearly all actives have a fitted effect of over 35% in size. Put shortly: as §1
Test [7] in a line: qHTS RealTime-Glo MT Cell Viability Assay in HepG2 cells - 0 hour (AID 1224889). Note: nearly all actives have a fitted effect of over 50% in size. Put shortly: as §3
Test [8] in a line: A CellTox Green Cytotoxicity Assay to monitor cytotoxicity in HepG2 cells - 8 hour (AID 1224890). Note: nearly all actives have a fitted effect of over 45% in size. Put shortly: as §2
The nature of test [9]: qHTS assay to identify small molecule antagonists of the estrogen receptor alpha (ER-alpha) signaling pathway using the BG1 cell line in the presence of 0.1 nM 17-beta-estradiol - cell viability counter screen (AID 1259241). Note: nearly all actives have a fitted effect of over 40% in size. Put shortly: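 Following 5 days in phenol red-free medium with charcoal-stripped serum, VM7Luc4E2 cells received test compounds alongside 0.1 nM 17beta-estradiol (final) at 37C for 22 hr. Live cells were then quantified via protease-substrate fluorescence.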

Test [10] is described as follows: qHTS assay to identify small molecule antagonists of the androgen receptor (AR) signaling pathway using the MDA cell line in the presence of 0.5 nM R1881 - cell viability counter screen (AID 1259242). Note: nearly all actives have a fitted effect of over 45% in size. In short, it runs like this:
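Live-cell protease activity was measured by CellTiter-Fluor fluorescence after 30 min. Before that, MDA-kb2 MMTV-luciferase cells had 16 hr at 37C without CO2, exposed to test compounds and 0.5 nM R1881 final.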

Test [11] can be described thus: qHTS assay to identify small molecule HDAC inhibitors - cell viability counter screen (AID 1259365). In short, it runs like this: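 HCT-116 wild-type, overnight attachment; 2hr drug exposure, 37C; CellTiter-Glo luminescent ATP readout after 30min RT.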
Test [12] can be described thus: qHTS assay to identify small molecule antagonists of the sonic hedgehog signaling (Shh) pathway - cell viability counter screen (AID 1259367). Note: nearly all actives have a fitted effect of over 55% in size. Note: potency is the fitted concentration of half-maximal effect. Put shortly:
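Cytotoxicity was assessed in parallel with Shh reporter activity by measuring live-cell protease fluorescence (CellTiter-Fluor) in NIH/3T3 cells stably carrying Gli1-Luc, treated with compound under conditioned medium stimulation for 23 hr plus 1 hr reagent incubation.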

The nature of test [13]: qHTS assay to identify small molecule agonists of the sonic hedgehog signaling (Shh) pathway (AID 1259368; calls by dose curve;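 note: NIH/3T3-derived 3T3Gli1-Luc cells carrying a stable Gli1-driven firefly luciferase reporter; series mostly up to about 92 µM; nearly all actives have a fitted effect of over 15% in size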). Put shortly: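 Luminescence was read after 30 min at room temperature with luciferase reagent. Before that, 3T3Gli1-Luc cells (NIH/3T3 clone, stable Gli1-Luc reporter; 2,000/well) were exposed to compounds for 24 hr at 37C, 5% CO2, compounds being added 4 hr post-plating.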

Test [14] deals with Estrogen receptor (Homo sapiens) (UniProt P03372). The test can be described thus: qHTS assay to identify small molecule antagonists of the estrogen receptor alpha (ER-alpha) signaling pathway using the BG1 cell line in the presence of 0.1 nM 17-beta-estradiol (AID 1259244). Note: nearly all actives have a fitted effect of over 50% in size. In short, it runs like this:
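Luciferase luminescence (ONE-Glo, 30 min at room temperature) was read after 22 hr at 37C exposure to compounds plus 17beta-estradiol at 0.1 nM final. Cells were VM7Luc4E2 with endogenous ER-alpha and an ERE-driven luciferase, pre-cultured 5 days in hormone-depleted medium.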

A short description of test [15]: qHTS assay to identify small molecule HDAC inhibitors (AID 1259364). Note: top concentration of the series differs between compounds; nearly all actives have a fitted effect of over 45% in size. In short, it runs like this: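 Luminescence read after 30 min room-temperature HDAC-Glo incubation measures cellular class I/II HDAC activity. Compounds were applied for 2 hr at 37 C to HCT-116 wild-type cells seeded the day before.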
Test [16] in a line: qHTS RealTime-Glo MT Cell Viability Assay in HEK293 cells - 24 hour (AID 1224886). Put shortly:
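Nonlytic real-time viability readout: viable cells convert prosubstrate to NanoLuc substrate, giving luminescence proportional to live cell number. HEK293, 600 cells/well, compound added after 5 h, continuous culture at 37 C.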

The nature of test [17]: qHTS assay to identify small molecule agonists of the sonic hedgehog signaling (Shh) pathway - cell viability counter screen (AID 1259366). Note: nearly all actives have a fitted effect of over 50% in size. Note: potency is the fitted concentration of half-maximal effect. Put shortly:
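Compounds in DMSO were pin-transferred onto 3T3 Gli1-Luc cells that had settled 4hr; plates then stood 24hr at 37C and 5% CO2. One hour before the end, CellTiter-Fluor was added and fluorescence recorded.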

The nature of test [18]: A CellTox Green Cytotoxicity Assay to monitor cytotoxicity in HEK293 cells - 8 hour (AID 1224884). Note: nearly all actives have a fitted effect of over 35% in size. Put shortly:
as §1

Sequence of Estrogen receptor (Homo sapiens) (P03372 whole entry, looked up): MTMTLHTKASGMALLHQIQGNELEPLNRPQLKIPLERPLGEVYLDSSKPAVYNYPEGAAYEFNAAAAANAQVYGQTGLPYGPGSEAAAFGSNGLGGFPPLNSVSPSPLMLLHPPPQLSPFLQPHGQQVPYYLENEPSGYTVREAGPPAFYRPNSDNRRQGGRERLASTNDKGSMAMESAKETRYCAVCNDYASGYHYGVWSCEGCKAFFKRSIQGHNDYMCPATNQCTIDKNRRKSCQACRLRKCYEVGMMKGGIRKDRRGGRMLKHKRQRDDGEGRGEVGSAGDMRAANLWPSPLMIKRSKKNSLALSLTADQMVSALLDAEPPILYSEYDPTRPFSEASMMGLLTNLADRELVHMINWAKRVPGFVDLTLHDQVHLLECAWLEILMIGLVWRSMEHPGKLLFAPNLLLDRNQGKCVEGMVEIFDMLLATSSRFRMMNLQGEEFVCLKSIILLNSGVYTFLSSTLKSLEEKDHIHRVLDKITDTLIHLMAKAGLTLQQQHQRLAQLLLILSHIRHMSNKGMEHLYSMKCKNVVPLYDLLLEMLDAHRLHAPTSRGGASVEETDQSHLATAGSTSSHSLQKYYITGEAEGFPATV

On to `C=CCc1ccc(OC)c(OC)c1`, for which the Potency result in test [1], in test [3], in [4], in test [5], in test [6] and in [7] was “inactive” throughout. Besides, the Potency entry in [9], in test [10] and in test [12] was “inactive” each time. The result in [2], in test [8], in [11] and in test [13] was inactive.
For `CCCCCCCCCCO`, the Potency in test [1] is 39 µM (active) and inactive. For the same molecule, the molecule was classed as inactive in [2], in [8], in test [11] and in test [13]. The Potency entry in test [3], in [4], in test [5], in test [7], in test [9] and in test [10] was “inactive” each time. Besides, the Potency result in [14], in [15] and in test [12] was “inactive” in each case.
As for `N#Cc1ccccc1`, the Potency entry in [1], in test [3], in test [4], in test [16], in [5] and in test [7] was “inactive” in each case. Moreover, the Potency result in test [9], in test [10], in test [15], in test [17] and in test [12] was “inactive” throughout. Also, the outcome in [2], in test [8], in test [11] and in test [13] was inactive.
Take `CCNc1cccc(C)c1`: the Potency entry in test [1], in [3], in test [16], in test [5], in [6] and in test [7] was “inactive” in each case. Also, the Potency entry in [9], in test [10], in test [14], in test [15] and in [12] was “inactive” each time. In addition, the molecule was called inactive in test [2], in test [8], in test [11] and in test [13].
Consider `C=C(C)C(=O)OCC(C)C`, for which the Potency entry in test [1], in test [3], in test [4], in [5], in test [6] and in [7] was “inactive” throughout. Further, the Potency result in [9], in test [10], in test [14] and in [15] was “inactive” each time. Moreover, the call in test [2], in [8], in test [11] and in test [13] was inactive. Besides, the Potency in test [17] is 27.7 µM (active) and inactive; in [12], 7.8 µM (active) and inactive.
Turning to `Brc1ccc(Br)c(Br)c1`, the molecule was called inactive in test [2], in [18], in test [8], in [11] and in test [13]. Moreover, the Potency result in test [3], in test [4], in [16], in [5], in test [7] and in test [9] was “inactive” throughout. Further, the Potency entry in test [10], in test [14], in test [15], in test [17] and in test [12] was “inactive” each time.
For the molecule `CC(C)OP(=O)(CP(=O)(OC(C)C)OC(C)C)OC(C)C`, the Potency entry in test [1], in test [3], in [4], in [5], in test [7] and in [9] was “inactive” in each case. Besides, the Potency entry in test [10], in test [14], in test [15], in test [17] and in test [12] was “inactive” each time. In addition, the molecule was classed as inactive in [2], in [8], in [11] and in test [13].
On to `c1ccc2c(c1)Cc1ccccc1-2`, for which the molecule was called inactive in [2], in [8], in [11] and in [13]. Further, the Potency result in test [3], in test [5], in test [6], in test [7], in [9] and in test [10] was “inactive” throughout. Further, the Potency entry in [14], in test [15], in test [17] and in test [12] was “inactive” in each case.
